We go through five compounds from PubChem BioAssay.

Calls of active or inactive are those of the source. Unless noted, no rule for the calls is given here.

A short description of assay [1]: compounds binding Alexa647 anti-His antibody – biochemical, small-molecule microarray, 635 nm fluorescence, artefact control for SMM control protein annotation, primary screen (AID 1128).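 Also: score merges feature fluorescence with signal-to-noise for each printed compound spot.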 The following applies: higher = more signal.
Assay [2] deals with Human papillomavirus type 1a E7 protein (residues 1-88). The assay is described as follows: HPV1a E7 small-molecule binders, primary screen, biochemical, small-molecule microarray, residues 1-88, 635 nm (AID 1129). The following applies: small-molecule microarray binding, fluorescence 635 nm; higher = more signal.
Assay [3] has as its target Focal adhesion kinase 1 (Homo sapiens) (UniProt Q05397). As to the kind of experiment: PTK2 protein binding on printed compound slides – biochemical, small-molecule microarray, 635/667 nm fluorescence, BSA, DTT, primary screen (AID 1130).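 Also: composite of spot emission at 667 nm and signal to noise over triplicate slides.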 The following applies: 635 nm fluorescence, higher = more signal.
Assay [4] relates to Fibrinogen (Alexa647-labelled). As to the kind of experiment: Alexa647-fibrinogen binding to printed small molecules – biochemical, small-molecule microarray, 635/667 nm fluorescence, artefact control for SMM control-protein annotation, profiling panel (AID 1131).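 Also: z-score merges 667 nm fluorescence with per-spot signal-to-noise over triplicate slides.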 The following applies: fibrinogen-A647 binding fluorescence, higher = more signal.
Assay [5] addresses Follistatin (Homo sapiens) (UniProt P19883). The assay is described as follows: FST protein binding to printed compounds – biochemical, small-molecule microarray, 635/667 nm fluorescence, primary screen (AID 1132). Conditions: 635 nm fluorescence, higher = more signal.
Assay [6] deals with Fibroblast growth factor 2 (Homo sapiens) (UniProt P09038). The assay is described as follows: basic fibroblast growth factor binding to printed compounds – biochemical, small-molecule microarray, 635/667 nm fluorescence, primary screen (AID 1133). Conditions: FGF2, fluorescence 635/667, higher = more signal.
The nature of assay [7]: JC-1 mitochondrial potential readout, lung cancer cells – cell-based, A549, JC-1 fluorescence, basal, 24 h, 100 nL, profiling panel (AID 1138).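 Also: A549 lung adenocarcinoma cells under basal conditions with no added stimulus; test concentration not given here.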 The following applies: higher = more signal.
Assay [8] has as its system Lefty1. As to the kind of experiment: Lefty1 protein binding to printed compounds – biochemical, small-molecule microarray, 635/667 nm fluorescence, primary screen (AID 1139). Conditions: fluorescence 635/667, higher = more signal.
The subject of assay [9] is wheat germ agglutinin (Triticum aestivum), Alexa647-labelled. The assay is described as follows: Alexa647-WGA lectin binding to printed small molecules – biochemical, small-molecule microarray, 635/667 nm fluorescence, artefact control for SMM control-protein annotation, profiling panel (AID 1140).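 Also: score merges 667 nm feature emission with signal to noise over triplicate slides.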 Conditions: WGA-A647 binding, 635 nm fluorescence, higher = more signal.
The target in assay [10] is Luciferin 4-monooxygenase (Photinus pyralis) (UniProt P08659). As to the kind of experiment: inhibition of purified Photinus pyralis luciferase – biochemical, luminescence, purified enzyme, 2006 set, primary screen (AID 1141).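 Also: cell-free assay with purified firefly luciferase at 100 ng per well in PBS; test concentration not given here.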 The following applies: purified firefly luciferase, SteadyGlo luminescence, 30 min; higher = more signal, called active from +8 up or from −8 down.

Assay [11] deals with Wnt5a (protein binding on small-molecule microarray). As to the kind of experiment: small molecules binding Wnt5a protein – biophysical, small-molecule microarray, 635/667 nm fluorescence, primary screen (AID 1142).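 Also: fluorescence read at 667 nm with signal to noise per printed feature.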 The following applies: 635 nm fluorescence, higher = more signal.
Assay [12] is described as follows: ATP-based viability of Huh7 replicon cells – cell-based, CellTiter-Glo luminescence, basal, 48 h, cytotoxicity control for HCV replication inhibitor project, primary screen (AID 1143).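 Also: Huh7 hepatoma cells carrying a hepatitis C replication reporter with no stimulus; test concentration not given here.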 The following applies: higher = more signal, called active from +8 up or from −8 down. For orientation: In antiviral work, replicon cells carry a viral genome segment that copies itself.

Assay [13] in a line: Pseudomonas biofilm growth suppression – PAO1 strain, BacTiter-Glo luminescence, LB-PBS, primary screen (AID 1144). The following applies: P. aeruginosa PAO1 biofilm, 12 h, higher = more signal.
A short description of assay [14]: basal CRE-LacZ reporter activity in PC12 – cell-based, unstimulated, primary screen (AID 1145). Conditions: no forskolin, luminescence, 4.5 h, higher = more signal, called active from +8 up or from −8 down.
A short description of assay [15]: forskolin-driven CRE-LacZ activity in PC12 – cell-based, CRE-LacZ reporter, forskolin-stimulated, primary screen (AID 1146).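 Also: PC12 cells with 6xCRE LacZ reporter stimulated by forskolin 10 µM; beta-galactosidase reporter signal reflecting CREB driven transcription.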 The following applies: luminescence, 4.5 h, higher = more signal, called active from +8 up or from −8 down.
In assay [16] the target is Streptavidin (Streptomyces avidinii) (UniProt P22629). As to the kind of experiment: compounds binding control protein streptavidin – biophysical, small-molecule microarray, 635/667 nm fluorescence, artefact control for SMM compound annotation, primary screen (AID 1147).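 Also: signal reflects streptavidin binding to arrayed compounds as a control protein.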 Conditions: higher = more signal.
The nature of assay [17]: probe aInhba binding on compound microarray – biochemical, small-molecule microarray, 635/667 nm fluorescence, primary screen (AID 1148).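 Also: score merges 667nm spot fluorescence with signal-to-noise for antibody binding to printed compounds.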 Conditions: higher = more signal.
Assay [18] has as its target Torsin-1A (Homo sapiens) (UniProt O14656). As to the kind of experiment: TOR1A wild-type binding on microarray – cell lysate, small-molecule microarray, lysate, 635/667 nm, primary screen (AID 1149). The following applies: COS7 hTOR1A-WT lysate, 635 nm fluorescence, higher = more signal.
Assay [19] has the same target. As to the kind of experiment: torsin A mutant lysate binding on microarrays – cell lysate, small-molecule microarray, COS7 lysate, 635/667 nm fluorescence, primary screen (AID 1150).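 Also: score pools 667 nm emission and signal to noise measuring lysate protein binding.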 The following applies: COS7 hTOR1A mutant lysate, 635 nm fluorescence, higher = more signal.
The test system of assay [20] is Sonic hedgehog protein (Shh). The assay is described as follows: Sonic hedgehog microarray binding compounds – biochemical, small-molecule microarray, 635/667 nm fluorescence, primary screen (AID 1151).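 Also: Shh protein binding to compounds spotted on small-molecule microarray slides; score combines spot fluorescence intensity with signal-to-noise across triplicate slides.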 Conditions: 635 nm fluorescence, higher = more signal.

Sequence of Focal adhesion kinase 1 (Homo sapiens) (Q05397 whole entry, looked up): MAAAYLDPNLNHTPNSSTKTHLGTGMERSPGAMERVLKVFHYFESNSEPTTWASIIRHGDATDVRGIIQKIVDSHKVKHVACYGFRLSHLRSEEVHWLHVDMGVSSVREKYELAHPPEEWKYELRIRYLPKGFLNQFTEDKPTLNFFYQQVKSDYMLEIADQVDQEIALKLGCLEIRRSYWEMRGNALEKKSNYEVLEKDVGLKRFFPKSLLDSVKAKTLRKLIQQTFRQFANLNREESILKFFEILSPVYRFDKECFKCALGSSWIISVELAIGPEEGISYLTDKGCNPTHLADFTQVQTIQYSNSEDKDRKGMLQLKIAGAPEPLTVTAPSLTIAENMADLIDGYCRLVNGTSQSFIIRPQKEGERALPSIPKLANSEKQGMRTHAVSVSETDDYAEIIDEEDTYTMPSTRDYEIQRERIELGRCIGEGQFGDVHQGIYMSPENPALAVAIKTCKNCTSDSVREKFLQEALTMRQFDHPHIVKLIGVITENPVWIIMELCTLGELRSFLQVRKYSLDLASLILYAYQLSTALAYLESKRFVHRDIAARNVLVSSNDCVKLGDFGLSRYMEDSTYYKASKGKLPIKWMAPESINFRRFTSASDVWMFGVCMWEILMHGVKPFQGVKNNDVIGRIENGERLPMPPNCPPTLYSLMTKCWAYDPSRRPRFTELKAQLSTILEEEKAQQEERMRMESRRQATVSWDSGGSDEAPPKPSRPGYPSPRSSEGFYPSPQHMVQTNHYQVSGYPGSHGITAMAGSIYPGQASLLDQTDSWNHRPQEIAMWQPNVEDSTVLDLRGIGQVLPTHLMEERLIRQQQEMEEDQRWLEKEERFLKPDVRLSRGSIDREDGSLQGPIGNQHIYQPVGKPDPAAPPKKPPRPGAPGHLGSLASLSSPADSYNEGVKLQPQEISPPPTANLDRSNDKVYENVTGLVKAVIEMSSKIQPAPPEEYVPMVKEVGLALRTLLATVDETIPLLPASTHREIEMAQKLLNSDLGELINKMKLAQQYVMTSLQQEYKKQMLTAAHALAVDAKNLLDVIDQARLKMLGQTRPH
Sequence of Torsin-1A (Homo sapiens) (O14656 whole entry, looked up): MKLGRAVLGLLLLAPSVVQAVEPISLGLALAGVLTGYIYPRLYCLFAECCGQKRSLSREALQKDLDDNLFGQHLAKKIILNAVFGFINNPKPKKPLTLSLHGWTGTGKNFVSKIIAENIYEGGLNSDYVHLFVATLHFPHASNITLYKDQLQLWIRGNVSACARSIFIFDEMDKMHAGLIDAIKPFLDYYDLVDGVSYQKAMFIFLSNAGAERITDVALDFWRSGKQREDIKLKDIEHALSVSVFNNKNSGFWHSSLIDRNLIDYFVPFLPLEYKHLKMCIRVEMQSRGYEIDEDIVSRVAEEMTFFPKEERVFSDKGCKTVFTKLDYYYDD
Sequence of Streptavidin (Streptomyces avidinii) (P22629 whole entry, looked up): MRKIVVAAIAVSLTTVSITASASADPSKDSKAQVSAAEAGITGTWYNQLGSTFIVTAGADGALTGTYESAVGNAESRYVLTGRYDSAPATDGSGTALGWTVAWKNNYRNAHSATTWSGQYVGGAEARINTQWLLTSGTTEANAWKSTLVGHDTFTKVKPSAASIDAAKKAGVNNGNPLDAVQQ
Sequence of Luciferin 4-monooxygenase (Photinus pyralis) (P08659 whole entry, looked up): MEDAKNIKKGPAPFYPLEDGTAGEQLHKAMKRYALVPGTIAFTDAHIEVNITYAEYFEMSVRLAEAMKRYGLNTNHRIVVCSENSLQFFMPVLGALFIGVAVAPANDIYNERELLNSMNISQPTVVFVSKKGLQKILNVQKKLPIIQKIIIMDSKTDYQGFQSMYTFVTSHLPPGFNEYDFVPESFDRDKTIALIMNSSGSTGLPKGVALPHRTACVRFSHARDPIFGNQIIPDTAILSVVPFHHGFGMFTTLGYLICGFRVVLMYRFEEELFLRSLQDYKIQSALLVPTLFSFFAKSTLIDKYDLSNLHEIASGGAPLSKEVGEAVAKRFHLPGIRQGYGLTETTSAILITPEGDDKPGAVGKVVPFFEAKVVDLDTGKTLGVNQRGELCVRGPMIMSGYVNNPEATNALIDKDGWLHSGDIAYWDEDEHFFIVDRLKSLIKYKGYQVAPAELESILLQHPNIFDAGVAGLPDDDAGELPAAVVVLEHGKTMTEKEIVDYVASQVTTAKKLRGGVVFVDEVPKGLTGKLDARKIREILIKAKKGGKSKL
Sequence of Fibroblast growth factor 2 (Homo sapiens) (P09038 whole entry, looked up): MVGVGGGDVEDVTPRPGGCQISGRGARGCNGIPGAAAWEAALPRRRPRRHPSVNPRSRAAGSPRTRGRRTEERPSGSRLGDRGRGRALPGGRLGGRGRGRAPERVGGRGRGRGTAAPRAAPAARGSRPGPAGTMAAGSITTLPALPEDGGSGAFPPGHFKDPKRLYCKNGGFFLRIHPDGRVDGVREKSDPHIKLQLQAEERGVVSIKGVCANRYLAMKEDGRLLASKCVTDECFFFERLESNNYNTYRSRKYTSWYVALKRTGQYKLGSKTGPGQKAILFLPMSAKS
Sequence of Follistatin (Homo sapiens) (P19883 whole entry, looked up): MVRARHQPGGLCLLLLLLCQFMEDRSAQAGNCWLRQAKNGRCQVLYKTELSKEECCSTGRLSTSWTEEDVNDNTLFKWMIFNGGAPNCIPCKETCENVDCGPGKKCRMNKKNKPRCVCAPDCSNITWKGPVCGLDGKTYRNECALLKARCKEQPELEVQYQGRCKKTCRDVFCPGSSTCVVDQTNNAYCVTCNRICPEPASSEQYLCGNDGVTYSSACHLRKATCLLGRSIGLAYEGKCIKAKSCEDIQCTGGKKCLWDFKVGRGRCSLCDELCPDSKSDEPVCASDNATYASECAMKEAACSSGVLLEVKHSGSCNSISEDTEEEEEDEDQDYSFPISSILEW

Take `COc1cc2c(cc1O)C(c1ccc(CN3CCCC3)cc1)N(Cc1ccc([N+](=O)[O-])o1)CC2` (stereo not given): the composite z-score in assay [1] was 0.27; in assay [2], -0.96; in assay [3], -0.537; in assay [4], 0.121; in [5], -0.147; in assay [6] it was 0.253. Moreover, the composite z-score in [8] is -0.606; in [9], 0.522; in assay [11] it was -0.176; in assay [16] it was -0.231; in assay [17] it was -0.105; in assay [18], 0.714. For the same compound, the values for the composite z-score in assay [19] and in assay [20] were 0.623 and -0.0987, respectively. The z-score in assay [7] is 1; in [10], -0.659 (inactive); in [12] it was -0.192 (inactive); in [13] it was 0.85 (inactive); in assay [14], 0.299 (inactive); in assay [15], 0.292 (inactive).

In the case of `C=CC[C@]1(C(=O)N(C)C)COC(c2ccc(OCCCO)cc2)=N1`, the composite z-score in [1] was 3.41; in [2], 1.09; in assay [3], 0.268; in assay [4], -0.744; in assay [5], 0.517; in assay [6], 0.982. For the same compound, the composite z-score in [8] was -0.26; in assay [9], 0.615; in assay [11], 1.07; in [16], 2.12; in [17], 0.3; in assay [18], 0.577. Besides, the composite z-score was 1.85 in assay [19] and -0.174 in assay [20]. The z-score was -0.392 in assay [7]; -2.7 (inactive) in assay [10]; -1.88 (inactive) in assay [12]; -1.15 (inactive) in assay [13]; 2.5 (inactive) in [14]; -1.45 (inactive) in assay [15].

`O=c1cccc(-c2ccccc2C(F)(F)F)o1`: the composite z-score is -0.602 in assay [1]; 0.389 in assay [2]; -0.0583 in assay [3]; -2.29 in [4]; -0.547 in assay [5]; -0.661 in assay [6]. Moreover, the composite z-score in [8] is -0.599; in assay [9], -0.861; in [11], 0.297; in assay [16], -0.318; in assay [17], 0.763; in assay [18], 0.242. Moreover, the composite z-score in assay [19] was 0.0563; in [20], -0.999. The z-score is -0.074 in [7]; 1.24 (inactive) in assay [10]; -0.121 (inactive) in assay [12]; 0.0176 (inactive) in assay [13]; -0.471 (inactive) in assay [14]; -0.12 (inactive) in [15].

On to `CC(C)C[C@H]1NC(=O)[C@@]23C(=O)N[C@@H](Cc4ccccc4)C2[C@H](C)[C@@]2(C)O[C@H]2C3/C=C/C/C=C\CNC(=O)[C@@H]2CCCN2C1=O` (stereo not given in full), for which the composite z-score in assay [1] was -0.17; in assay [2], -0.0447; in assay [3], -0.171; in assay [4], 0.789; in [5], 0.614; in [6], 0.829. For the same compound, the composite z-score is 0.661 in assay [8]; 0.032 in assay [9]; 0.275 in [11]; -0.362 in assay [16]; -0.0471 in assay [17]; -0.056 in assay [18]. Moreover, the composite z-score in [19] was -0.0683; in assay [20], 1.55. In addition, the z-score in assay [7] is -0.0387; in assay [10], -0.575 (inactive); in [12], -0.264 (inactive); in assay [13], 0.341 (inactive); in assay [14], 0.13 (inactive); in [15] it was 0.865 (inactive).

For the compound `C=CCC(OC(C)=O)[C@@H]1[C@@H](N(Cc2cccc3ccccc23)C(=O)c2ccc(-c3ccccc3)cc2)c2cc(OCCCO)ccc2N1C(=O)c1ccc2ccccc2n1` (stereo not given in full), the composite z-score in [1] was 0.112; in assay [2] it was 0.263; in assay [3] it was 0.0785; in assay [4], 0.677; in assay [5] it was 0.537; in [6], -0.0329. Further, the composite z-score in assay [8] is 0.752; in assay [9] it was 0.922; in assay [11], -0.133; in assay [16] it was 0.582; in assay [17] it was 0.195; in assay [18], 0.178. Further, the results for the composite z-score in assay [19] and in assay [20] were 0.309 and 0.664, respectively. Besides, the z-score is -0.0419 in assay [7]; 0.222 (inactive) in [10]; -0.205 (inactive) in assay [12]; 0.409 (inactive) in assay [13]; 0.106 (inactive) in [14]; 0.481 (inactive) in [15].
